From PubChem BioAssay (NCATS)
A number with no mark means an inactive call. Inconclusive results are not listed. Entries that show only a call come without a potency. The source made the active and inactive calls. Unless noted, the call rests on the fitted dose curve; in most records, active means well fitted curve in the direction sought with a large enough effect; inconclusive means small, poorly fitted or top-dose-only effect, or another doubt; inactive means no such curve, though single readings can be large; an effect the other way counts as inactive or inconclusive.

Columns and labels:
[1] = biological target: Cytochrome P450 1A2 (Homo sapiens) (UniProt P05177); test: p450-cyp1a2 (AID 410; calls by dose curve; further: potency means the concentration at half of the fitted maximal effect)
Procedure, shortened: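 20nM CYP1A2, 100uM Luciferin-ME (=Km), 100mM KPO4; cpd 10 min RT; +NADPH regen, 60 min RT; stop/detect 20 min; luminescence. Normalized to furafylline 57 uM = full inhibition.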

[2] = biological target: 3',5'-cyclic-AMP phosphodiesterase 4B (Homo sapiens) (UniProt Q07343); test: qHTS Assay for Inhibitors of PDE-IV (AID 607; active means well fitted activation curve with a large enough effect in the main read-out, with a control signal flat, not every such curve was filed as active; further: potency means the concentration at half of the fitted maximal effect)
Procedure, shortened: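 HEK293 ACTOne cells with CNG channel (1000/well), endogenous PDE4; membrane potential dye, compounds up to 22.9 uM final. Fluorescence Ex 535/Em 590; RO 20-1724 (100 uM final) as reference.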

[3] = biological target: Cytochrome P450 3A4 (Homo sapiens) (UniProt P08684); test: qHTS Assay for Inhibitors and Substrates of Cytochrome P450 3A4 (AID 884); further: nearly all actives have a fitted effect of over 50% in size; further: potency means the concentration at half of the fitted maximal effect
Procedure, shortened: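 Luminescent readout of luciferin produced by CYP3A4 (20 nM) dealkylation of Luciferin-PPXE, 25 uM (its KM). NADPH-driven reaction ran 60 min at RT after 10 min compound preincubation; data scaled to 57 uM ketoconazole as 100% inhibition.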

[4] = biological target: Cytochrome P450 3A4 (Homo sapiens) (UniProt P08684); test: qHTS Assay for Activators of Cytochrome P450 3A4 (AID 885); further: nearly all actives have a fitted effect of over 65% in size
Procedure, shortened: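 Human CYP3A4 dealkylates Luciferin-PPXE to luciferin, which luciferase detection converts to light. Substrate was at its KM (25uM), buffer 200mM KPO4, reaction 60 min at RT.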

[5] = biological target: Dual specificity protein kinase CLK4 (Homo sapiens) (UniProt Q9HAZ1); test: qHTS Assay for Inhibitors of CDC-like Kinase 4 (Kinase-Glo Assay) (AID 1770); further: nearly all actives have a fitted effect of over 65% in size; further: potency means the concentration at half of the fitted maximal effect
Procedure, shortened: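 Readout: Kinase-Glo luminescence from ATP left after a 4.5 h room-temperature reaction of 25 nM Clk4 with 100 uM RS peptide and 1 uM ATP (final). Buffer: 25 mM Tris pH 7.5, 10 mM MgCl2.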

[6] = biological target: Dual specificity protein kinase CLK4 (Homo sapiens) (UniProt Q9HAZ1); test: qHTS Assay for Inhibitors of CDC-like Kinase 4 (ADP-FP Assay) (AID 1795); further: nearly all actives have a fitted effect of over 60% in size; further: potency means the concentration at half of the fitted maximal effect
Procedure, shortened: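 FP readout: Orange Transcreener ADP2 tracer (4 nM) plus ADP antibody, read after 30 min at room temperature. Kinase step: 6.25 nM Clk4, 100 uM RS peptide, 1 uM ATP, pH 7.5, 1 h.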

[7] = qHTS Assay for Identification of Small Molecule Agonists for Hypoxia Response Element Signaling Pathway (AID 914; active means well fitted activation curve with a large enough effect in the signal ratio, with a control signal flat, not every such curve was filed as active; the % refers to the signal ratio; further: potency means the concentration at half of the fitted maximal effect); conditions: ME-180 (cervical carcinoma) HRE-bla reporter, beta-lactamase ratio, CoCl2, 17 h; activation: active compounds read high
Procedure, shortened: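 AC50 values come from titration-series %Activity, taken as the 460/530nm ratio of CCF4 fluorescence (excitation 405nm). CellSensor HRE-bla ME-180 cells were treated 17 hours at 37 C with compound plus an EC50 level of CoCl2.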

[8] = biological target: Dual specificity protein kinase CLK4 (Homo sapiens) (UniProt Q9HAZ1); test: qHTS Assay for Inhibitors of CDC-like Kinase 4 (ADP-Glo Assay) (AID 1771); further: nearly all actives have a fitted effect of over 70% in size; further: potency means the concentration at half of the fitted maximal effect
Procedure, shortened: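 25 nM Clk4, 100 uM RS peptide, 1 uM ATP (final); 2 mM MgCl2, 0.5 mM EGTA, 2.5 mM DTT, 0.01% Triton X-100; 1 hr RT. ADP-Glo readout: ATP depletion 45 min, conversion/luciferase 30 min, luminescence.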

[9] = Stat Signaling Pathway (AID 446; active means well fitted curve in either direction with a large enough effect, not every such curve was filed as active;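 further: ME-180 cervical cancer cells given 40 pM IL-6 alongside compound; SIE-controlled beta-lactamase reporter measured as 460/530 nm FRET emission ratio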)
Procedure, shortened: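 Normalization used AC90 stimulation (300 pM IL-6) and AC90 inhibition (125 nM pan-JAK inhibitor at 40 pM IL-6). The underlying signal is SIE-driven beta-lactamase in ME-180 cells after 5 h IL-6 exposure with compound.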

[10] = Viability counterscreen for agonist of constitutive androstane receptor (CAR) against the NCATS DSHEA and TCM libraries (AID 1794838);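 further: HepG2 cells with CYP2B6 reporter and hCAR plus 0.75 µM PK11195 antagonist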
Procedure, shortened: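 Viability by CellTiter-Fluor fluorescence, 405/540 nm, after 1 h at 37C. HepG2-CYP2B6-hCAR cells were exposed 24 h to test substances in presence of 0.75 uM PK11195 (final).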

[11] = biological target: Cytochrome P450 2C9 (Homo sapiens) (UniProt P11712); test: qHTS for inhibitors of CYP2C9 against the NCATS DSHEA and TCM libraries (AID 1919973); further: potency means the concentration at half of the fitted maximal effect
Procedure, shortened: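 Substances were tested against enzyme with a pro-luciferin substrate; minus-enzyme wells served as background. After NADPH-initiated oxidation (30-45 min, RT), light was generated with P450-Glo reagent.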

[12] = biological target: Nuclear receptor subfamily 1 group I member 2 (Homo sapiens) (UniProt O75469); test: Dual reporter qHTS for agonist of Pregnane X Receptor (hPXR) against the NCATS DSHEA and TCM libraries: Luminescence readout (AID 1920059)
Procedure, shortened: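 hPXR-Luc HepG2 cells, 2000/well in 5% charcoal-stripped FBS medium, attached 5 h, then exposed 24 h at 37C to compounds. Viability by CellTiter-Fluor, then luciferase luminescence with ONE-Glo.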

Cytochrome P450 1A2 (Homo sapiens), sequence (P05177 whole entry, looked up): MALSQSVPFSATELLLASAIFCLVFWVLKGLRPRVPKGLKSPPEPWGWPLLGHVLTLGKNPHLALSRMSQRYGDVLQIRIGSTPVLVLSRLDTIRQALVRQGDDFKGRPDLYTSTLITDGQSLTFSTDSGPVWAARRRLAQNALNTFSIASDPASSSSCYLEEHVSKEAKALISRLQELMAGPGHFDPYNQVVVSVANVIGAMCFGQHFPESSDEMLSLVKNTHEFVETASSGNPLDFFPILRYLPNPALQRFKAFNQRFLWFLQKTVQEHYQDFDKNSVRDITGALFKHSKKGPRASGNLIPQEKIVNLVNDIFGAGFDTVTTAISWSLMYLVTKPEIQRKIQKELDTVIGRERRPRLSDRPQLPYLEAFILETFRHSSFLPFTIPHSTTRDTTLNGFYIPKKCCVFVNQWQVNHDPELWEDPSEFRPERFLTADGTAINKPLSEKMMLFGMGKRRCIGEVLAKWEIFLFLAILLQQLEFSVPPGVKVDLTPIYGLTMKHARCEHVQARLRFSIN
Nuclear receptor subfamily 1 group I member 2 (Homo sapiens), sequence (O75469 whole entry, looked up): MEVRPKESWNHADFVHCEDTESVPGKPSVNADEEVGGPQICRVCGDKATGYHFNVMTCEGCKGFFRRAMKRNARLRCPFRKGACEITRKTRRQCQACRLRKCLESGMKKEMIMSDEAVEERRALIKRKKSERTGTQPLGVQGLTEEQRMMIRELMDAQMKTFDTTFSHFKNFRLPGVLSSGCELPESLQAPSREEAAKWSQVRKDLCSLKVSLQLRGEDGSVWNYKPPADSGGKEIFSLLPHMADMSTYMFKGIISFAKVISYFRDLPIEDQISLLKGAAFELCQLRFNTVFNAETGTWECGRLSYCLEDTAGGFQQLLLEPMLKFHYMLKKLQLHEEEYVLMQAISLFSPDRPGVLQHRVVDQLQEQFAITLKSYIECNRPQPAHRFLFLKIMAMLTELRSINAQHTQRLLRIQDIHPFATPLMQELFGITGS
Dual specificity protein kinase CLK4 (Homo sapiens), sequence (Q9HAZ1 whole entry, looked up): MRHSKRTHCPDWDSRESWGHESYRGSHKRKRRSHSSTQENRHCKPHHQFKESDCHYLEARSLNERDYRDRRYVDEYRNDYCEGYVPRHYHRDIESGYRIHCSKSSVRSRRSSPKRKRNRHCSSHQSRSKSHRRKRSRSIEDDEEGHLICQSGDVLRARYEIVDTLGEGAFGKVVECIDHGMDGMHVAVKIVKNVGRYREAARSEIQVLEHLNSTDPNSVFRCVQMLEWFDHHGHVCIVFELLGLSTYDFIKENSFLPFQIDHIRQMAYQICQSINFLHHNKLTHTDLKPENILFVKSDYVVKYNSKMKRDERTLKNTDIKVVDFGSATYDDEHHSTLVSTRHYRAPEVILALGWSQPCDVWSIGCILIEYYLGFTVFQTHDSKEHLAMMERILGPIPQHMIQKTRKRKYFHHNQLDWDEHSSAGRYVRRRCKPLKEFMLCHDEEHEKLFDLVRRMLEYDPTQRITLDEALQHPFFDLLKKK
3',5'-cyclic-AMP phosphodiesterase 4B (Homo sapiens), sequence (Q07343 whole entry, looked up): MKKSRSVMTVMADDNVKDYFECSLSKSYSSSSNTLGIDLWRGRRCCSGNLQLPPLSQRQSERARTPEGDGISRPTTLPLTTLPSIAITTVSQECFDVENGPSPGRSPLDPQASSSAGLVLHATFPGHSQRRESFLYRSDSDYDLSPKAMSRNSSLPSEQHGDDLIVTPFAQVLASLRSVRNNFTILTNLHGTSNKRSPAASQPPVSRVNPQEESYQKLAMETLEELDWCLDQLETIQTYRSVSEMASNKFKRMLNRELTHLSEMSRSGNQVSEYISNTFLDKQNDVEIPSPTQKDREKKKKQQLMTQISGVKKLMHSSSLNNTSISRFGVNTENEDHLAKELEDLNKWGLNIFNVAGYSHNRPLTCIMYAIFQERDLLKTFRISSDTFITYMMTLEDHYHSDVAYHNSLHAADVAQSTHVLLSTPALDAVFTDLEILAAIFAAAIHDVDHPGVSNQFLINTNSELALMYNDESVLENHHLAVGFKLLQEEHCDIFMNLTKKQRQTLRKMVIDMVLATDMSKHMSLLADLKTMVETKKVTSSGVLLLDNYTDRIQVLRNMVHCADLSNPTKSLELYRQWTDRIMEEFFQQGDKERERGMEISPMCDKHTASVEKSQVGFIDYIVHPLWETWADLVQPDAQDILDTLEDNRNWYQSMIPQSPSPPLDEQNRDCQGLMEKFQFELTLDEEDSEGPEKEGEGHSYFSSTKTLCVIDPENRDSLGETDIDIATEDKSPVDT
Cytochrome P450 3A4 (Homo sapiens), sequence (P08684 whole entry, looked up): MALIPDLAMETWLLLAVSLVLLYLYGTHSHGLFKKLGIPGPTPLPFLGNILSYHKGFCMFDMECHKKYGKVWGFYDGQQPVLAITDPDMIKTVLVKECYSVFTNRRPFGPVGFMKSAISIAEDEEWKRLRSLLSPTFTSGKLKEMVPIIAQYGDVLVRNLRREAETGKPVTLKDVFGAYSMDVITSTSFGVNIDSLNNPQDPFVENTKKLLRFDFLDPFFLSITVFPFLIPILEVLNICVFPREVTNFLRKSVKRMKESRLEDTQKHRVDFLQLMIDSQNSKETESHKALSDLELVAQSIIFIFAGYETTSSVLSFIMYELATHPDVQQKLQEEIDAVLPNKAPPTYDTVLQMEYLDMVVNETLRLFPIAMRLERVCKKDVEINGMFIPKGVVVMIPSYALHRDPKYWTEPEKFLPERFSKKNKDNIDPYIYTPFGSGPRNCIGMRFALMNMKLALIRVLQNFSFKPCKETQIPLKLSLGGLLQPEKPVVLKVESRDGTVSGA
Cytochrome P450 2C9 (Homo sapiens), sequence (P11712 whole entry, looked up): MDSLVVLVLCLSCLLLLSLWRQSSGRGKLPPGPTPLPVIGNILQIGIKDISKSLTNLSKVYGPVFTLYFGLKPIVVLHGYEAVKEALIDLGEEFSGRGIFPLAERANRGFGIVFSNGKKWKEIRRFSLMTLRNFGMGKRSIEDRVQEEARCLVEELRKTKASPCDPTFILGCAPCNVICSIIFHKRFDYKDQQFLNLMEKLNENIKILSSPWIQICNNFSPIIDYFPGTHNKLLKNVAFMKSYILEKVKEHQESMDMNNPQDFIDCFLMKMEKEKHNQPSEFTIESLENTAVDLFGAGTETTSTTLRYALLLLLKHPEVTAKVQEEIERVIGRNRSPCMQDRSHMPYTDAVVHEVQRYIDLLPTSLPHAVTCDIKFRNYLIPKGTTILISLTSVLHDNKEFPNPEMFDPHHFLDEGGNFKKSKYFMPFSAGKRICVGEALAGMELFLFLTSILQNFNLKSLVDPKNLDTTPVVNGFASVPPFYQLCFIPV

SMILES: COc1ccc2[nH]cc(CCNc3ncnc4ccc(-c5ccoc5)cc34)c2c1
- Potency [1]: 0.316 µM (active)
- Potency [2]: inactive
- Potency [3]: 3.98 µM (active)
- outcome [4]: inactive
- Potency [5]: 0.794 µM (active)
- Potency [6]: 0.562 µM (active)

SMILES: COc1ccc(-n2c(=O)c(CCc3ccccc3)nc3cnc(OC)nc32)cc1
- Potency [1]: 15.8 µM (active)
- Potency [2]: 2 µM (active)
- outcome [4]: inactive
- activation [7]: -18.9%
- Potency [8]: inactive
- Potency [6]: inactive

SMILES: Cc1ccccc1-c1ccc2ncnc(-n3ccnc3)c2c1
- Potency [1]: 0.794 µM (active)
- Potency [3]: 0.501 µM (active)
- outcome [4]: inactive
- Potency [8]: 7.08 µM (active)
- Potency [6]: 3.98 µM (active)

SMILES: CN(Cc1ccco1)c1cc(-c2ccc3c(c2)OCO3)ncn1
- Potency [1]: 0.501 µM (active)
- outcome [9]: inactive
- Potency [3]: 3.98 µM (active)
- outcome [4]: inactive
- Potency [8]: 3.16 µM (active)
- Potency [6]: 2.51 µM (active)

SMILES: COCCn1c(=O)c(CCc2ccccc2)nc2cnc(OCc3ccccc3)nc21
- Potency [5]: inactive
- Potency [6]: inactive

SMILES: O=c1c(CCc2ccccc2)nc2cnc(N3CCOCC3)nc2n1-c1ccccc1
- outcome [9]: inactive
- activation [7]: -5.71%
- Potency [8]: inactive
- Potency [6]: inactive

SMILES: COc1ccc2[nH]cc(CCNc3ncncc3-c3ccoc3)c2c1
- outcome [9]: inactive
- Potency [2]: inactive
- Potency [5]: 14.1 µM (active)
- Potency [6]: 3.55 µM (active)

SMILES: CN(C)c1ncc2nc(CCc3ccccc3)c(=O)n(CCc3ccccc3)c2n1
- Potency [1]: 6.31 µM (active)
- outcome [9]: inactive
- Potency [3]: 6.31 µM (active)
- outcome [4]: inactive
- activation [7]: 21.3%
- Potency [5]: inactive

SMILES: c1ccc2c(NCCN3CCOCC3)nc(-c3ccoc3)nc2c1
- Potency [1]: 5.01 µM (active)
- outcome [9]: inactive
- outcome [4]: inactive
- activation [7]: -2.73%
- Potency [8]: inactive

SMILES: CCNc1ncc2nc(-c3ccc(OC)cc3)c(=O)n(C)c2n1
- Potency [7]: 3.98 µM (active)
- Potency [8]: inactive
- Potency [6]: inactive

SMILES: COc1ccccc1-c1nccc(NCc2cccs2)n1
- outcome [9]: inactive
- Potency [5]: inactive

SMILES: COc1ccc(-c2nc3cnc(N4CCN(C)CC4)nc3n(CCc3ccccc3)c2=O)cc1
- Potency [1]: inactive
- Potency [2]: inactive
- Potency [3]: inactive
- Potency [7]: 3.16 µM (active)
- Potency [5]: inactive
- Potency [6]: inactive

SMILES: COc1cccc(Nc2ncc3nc(-c4cccs4)c(=O)n(C[C@H]4CCCO4)c3n2)c1
- outcome [9]: inactive
- Potency [2]: inactive
- Potency [8]: inactive
- Potency [6]: inactive

SMILES: CN(C)C(=O)c1ccc(-c2cc(NCc3ccccc3)ncn2)cc1
- Potency [1]: 12.6 µM (active)
- outcome [9]: inactive
- Potency [2]: inactive
- Potency [5]: 25.1 µM (active)

SMILES: COc1ccccc1-c1ccc2ncnc(N3CCNCC3)c2c1
- outcome [9]: inactive
- Potency [2]: inactive
- Potency [8]: 14.1 µM (active)
- Potency [6]: 7.94 µM (active)

SMILES: COc1ccc(-n2c(=O)c(-c3cccs3)nc3cnc(N4CCN(C)CC4)nc32)cc1
- Potency [1]: 2.51 µM (active)
- outcome [9]: inactive
- Potency [2]: inactive
- outcome [4]: inactive
- Potency [8]: inactive
- Potency [6]: inactive

SMILES: O=c1c(CCc2ccccc2)nc2cnc(Nc3ccccc3)nc2n1C[C@H]1CCCO1
- outcome [9]: inactive
- Potency [5]: inactive

SMILES: CCCCCCCC/C=C\CCCCCCCCCCCC(=O)O
- outcome [10]: inactive

SMILES: O=c1cc(-c2ccc(O)cc2)oc2cc(O[C@@H]3O[C@H](CO)[C@@H](O)[C@H](O)[C@H]3O[C@@H]3OC[C@](O)(CO)[C@H]3O)cc(O)c12
- outcome [10]: inactive
- Potency [11]: 8.91 µM (active)
- Potency [12]: inactive

SMILES: CC(C)[C@H](C)CC[C@@H](C)[C@H]1CC[C@H]2[C@@H]3CC=C4C[C@@H](O)CC[C@]4(C)[C@H]3CC[C@]12C
- outcome [10]: inactive
- Potency [11]: inactive

SMILES: CC/C=C\C/C=C\C/C=C\C/C=C\CCCCC(=O)O
- activity change, negative = cytotoxicity [10]: -13.9% [at 5 µM]
- activation [12]: -9.78% [at 5 µM]

SMILES: c1ccc(Nc2nc(-c3cccnc3)nc3ccccc23)cc1
- Potency [1]: 0.398 µM (active)
- outcome [9]: inactive
- outcome [4]: inactive
- Potency [8]: 3.55 µM (active)

SMILES: CCCCCC/C=C\CCCCCCCC(=O)O
- outcome [10]: inactive
- Potency [12]: inactive

SMILES: CC12CC3(O)OC(O1)C1(COC(=O)c4ccc(O)cc4)C3CC21OC1OC(CO)C(O)C(O)C1O (centres undefined)
- outcome [10]: inactive
- Potency [12]: inactive

SMILES: CCCCCCCCCCCCCC(=O)OCC(O)CO (centres undefined)
- outcome [10]: inactive

SMILES: CC[C@H](CC[C@@H](C)[C@H]1CCC2C3CCC4C[C@@H](O)CC[C@]4(C)C3CC[C@@]21C)C(C)C (some centres undefined)
- outcome [10]: inactive
- Potency [11]: inactive
